PubChem BioAssay (NCATS)
“And” between values parts separate entries of the source, which are not always exact repeats. Identical values can stand only once. Results filed as inconclusive are left out. Some compounds were tested as several samples or in several runs, with calls that do not always agree. The source made the active and inactive calls. Unless noted, the call rests on the fitted dose curve; in most records, active means well fitted curve in either direction with a large enough effect (not every such curve was filed as active); inconclusive means small, poorly fitted or top-dose-only effect, or another doubt; inactive means flat fitted curve, though single readings scatter.

Key:
[1] = AP1 Signaling Pathway (AID 357); conditions: ME-180 AP-1-bla reporter, EGF-induced, beta-lactamase ratio, 5 h; at 17.2 µM (top of the series) unless noted; further: on the % scale 0 is the no-effect control and ±100 the full control effect
In short: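 AP-1-bla ME-180 cells with beta-lactamase reporter under AP-1 response element, stimulated with EC50 EGF; compounds titrated, 5 hours at 37 degrees Celsius. CCF4 read at 460/530 nm ratio; positive and negative modulators judged by AC50.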

[2] = Cell Viability - BJ (AID 421; calls by dose curve;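 further: potency means the concentration at half of the fitted maximal effect; cells exposed to compound for 40 hours at 37 °C before readout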); conditions: BJ fibroblast viability, qHTS
In short: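 Cytotoxicity as drop in intracellular ATP (CellTiter-Glo, 20 min RT) after 40 hr compound exposure of BJ fibroblasts at 37 °C. Titrations scaled between DMSO and 100 uM tamoxifen, Hill-fitted for AC50.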

[3] = Cell Viability - HepG2 (AID 433; calls by dose curve;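 further: potency means the concentration at half of the fitted maximal effect; potency for ATP loss meaning cytotoxicity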); conditions: qHTS
In short: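 In this qHTS format, a 40 h, 37 °C compound incubation of HepG2 cells in complete medium precedes a 20 min CellTiter-Glo step at room temperature. Tamoxifen and doxorubicin serve as positive controls; Hill-equation fits yield AC50.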

[4] = Cell Viability - MRC5 (AID 434; calls by dose curve;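 further: potency means the concentration at half of the fitted maximal effect; potency reflects cytotoxicity seen as loss of intracellular ATP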); conditions: MRC5 lung fibroblast viability, qHTS
In short: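 ATP luminescence read-out (CellTiter-Glo, 20 min RT) after 40 hr, 37 °C compound exposure of 1500 MRC5 cells/well. Data normalized to DMSO (basal) and 100 uM tamoxifen (100% inhibition); AC50 from standard Hill equation.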

[5] = Cell Viability - SK-N-SH (AID 435; calls by dose curve; further: potency means the concentration at half of the fitted maximal effect); conditions: SK-N-SH neuroblastoma cell viability qHTS
In short: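 Human neuroblastoma line, 40 h exposure at 37 °C, ATP quantified via luciferase luminescence; DMSO and 100 uM tamoxifen define 0 and 100% inhibition for AC50 fitting.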

[6] = NFAT Signaling Pathway (AID 444); conditions: Jurkat NFAT-bla M1, carbachol, beta-lactamase ratio, 5 h; at 17.2 µM (top of the series) unless noted;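 further: carbachol stimulus at about its EC50 of 1 µM final; on the % scale 0 is the no-effect control and ±100 the full control effect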
In short: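 Jurkat cells with NFAT-driven β-lactamase reporter and co-expressed M1 receptor, stimulated with carbachol (final 1 uM, ~EC50), compound titration, 5 h at 37 °C. CCF4 loaded 1 h at RT; 460/530 nm ratio gave %activity and AC50.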

[7] = Stat Signaling Pathway (AID 446); conditions: ME-180 (cervical carcinoma) SIE beta-lactamase reporter, IL-6 stimulated, 5 h; at 17.2 µM (top of the series) unless noted;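 further: ME-180 cervical cancer cells given 40 pM IL-6 alongside compound; SIE-controlled beta-lactamase reporter measured as 460/530 nm FRET emission ratio; on the % scale 0 is the no-effect control and ±100 the full control effect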
In short: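 FRET read-out (405 nm excitation, 460/530 nm emission) of a beta-lactamase reporter under a STAT-inducible element in ME-180 cervical carcinoma cells. Cells with compound receive 40 pM IL-6 for 5 h. Values are normalised to AC90 stimulation and AC90 JAK-inhibitor controls.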

[8] = Cell Viability - N2a (AID 540; active means well fitted curve in the direction sought with a large enough effect; an effect the other way counts as inactive or inconclusive; further: nearly all actives have a fitted effect of over 45% in size; further: potency means the concentration at half of the fitted maximal effect;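 on activity change, negative = cytotoxicity: plate controls were DMSO alone for no effect and tamoxifen control for full effect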); conditions: N2a mouse neuroblastoma cell viability; activity change, negative = cytotoxicity: at 92.2 µM (top of the series)
In short: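 N2a mouse neuroblastoma, 1500 cells/well, 5 hr settle; compound 40 hr, 37 °C; CellTiter-Glo 20 min RT; luminescence; Hill-fit AC50.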

[9] = Cell Viability - NIH 3T3 (AID 541; active means well fitted curve in the direction sought with a large enough effect; an effect the other way counts as inactive or inconclusive; further: nearly all actives have a fitted effect of over 25% in size; further: potency means the concentration at half of the fitted maximal effect;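 on activity change, negative = cytotoxicity: plate controls were DMSO alone for no effect and tamoxifen positive control for full effect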); conditions: NIH 3T3 cell viability, qHTS; activity change, negative = cytotoxicity: at 92.2 µM (top of the series)
In short: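 qHTS format; 40 hr compound exposure, 37 °C; CellTiter-Glo luminescence (cellular ATP) read-out after 20 min at RT. Decrease in ATP = cytotoxicity; AC50 from standard Hill fit.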

[10] = Cell Viability - HUV-EC-C (AID 542; active means well fitted curve in the direction sought with a large enough effect; an effect the other way counts as inactive or inconclusive; further: nearly all actives have a fitted effect of over 35% in size; further: potency means the concentration at half of the fitted maximal effect; on activity change, negative = cytotoxicity: on the % scale 0 is the no-effect control and ±100 the full control effect)
In short: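 Luminescent ATP read-out (CellTiter-Glo, 20 min room temperature) after 40 hr compound treatment of HUV-EC-C cells at 37 °C. Concentration-response data fitted with the standard Hill equation to give AC50; tamoxifen and doxorubicin served as positive controls.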

[11] = Cell Viability - H-4-II-E (AID 543; active means well fitted curve in the direction sought with a large enough effect; an effect the other way counts as inactive or inconclusive; further: nearly all actives have a fitted effect of over 35% in size; further: potency means the concentration at half of the fitted maximal effect)
In short: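 qHTS, rat hepatoma H-4-II-E, 1500 cells/well; 40 hr compound exposure, 37 °C; CellTiter-Glo ATP luminescence after 20 min RT; AC50 by standard Hill fit.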

[12] = Cell Viability - SH-SY5Y (AID 544; active means well fitted curve in the direction sought with a large enough effect; an effect the other way counts as inactive or inconclusive; further: nearly all actives have a fitted effect of over 55% in size; further: potency means the concentration at half of the fitted maximal effect;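 on viability change, negative = cytotoxic: 0% = DMSO alone and -100% = 100 µM tamoxifen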); conditions: SH-SY5Y neuroblastoma cell viability
In short: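 SH-SY5Y, 1500 cells/well, 5 hr pre-incubation 37 °C; cpd 40 hr 37 °C; CellTiter-Glo 20 min RT; luminescence (ATP) read. qHTS concentration-response, Hill fit → AC50. Tamoxifen, doxorubicin as positive controls.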

[13] = Cell Viability - Mesenchymal (AID 546; active means well fitted curve in the direction sought with a large enough effect; an effect the other way counts as inactive or inconclusive;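 further: cells exposed to compound for 40 hours before reading; 0% = DMSO only and -100% = 100 µM tamoxifen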)
In short: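 Human renal mesenchymal cells (glomerulus-derived), 1000 cells/well, 5 hr 37 °C pre-incubation; compound 40 hr, 37 °C; CellTiter-Glo, 20 min RT; luminescence; AC50 via Hill equation.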

[14] = target: Cytochrome P450 1A2 (Homo sapiens) (UniProt P05177); test: p450-cyp1a2 (AID 410; calls by dose curve; further: potency means the concentration at half of the fitted maximal effect;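 on activity change, negative = inhibition: -100% = full effect of reference inhibitor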)
In short: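 20nM CYP1A2, 100uM Luciferin-ME (=Km), 100mM KPO4; cpd 10 min RT; +NADPH regen, 60 min RT; stop/detect 20 min; luminescence. Normalized to furafylline 57 uM = full inhibition.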

[15] = target: Glucocorticoid receptor (Homo sapiens) (UniProt P04150); test: GR-GFP Redistribution (AID 450;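 active means compounds whose dose series gives a full or clear partial fitted curve of increased nuclear translocation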; further: potency means the concentration at half of the fitted maximal effect); conditions: U2OS GR-GFP nuclear translocation, laser cytometry, 2 h
[16] = target: Glucocorticoid receptor (Homo sapiens) (UniProt P04150); test: GR-EFC Redistribution (AID 451; calls by dose curve; further: potency means the concentration at half of the fitted maximal effect); conditions: CHO-K1 GR-EFC translocation, beta-gal luminescence, 2 h
In short: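 CHO-K1 cells expressing nuclear EA and GR-ED fragments of b-gal; compounds titrated up to 46 uM final, 2 h at 37 C. GR nuclear translocation read as complemented b-gal luminescence after 1 h RT detection.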

[17] = target: 3',5'-cyclic-AMP phosphodiesterase 4B (Homo sapiens) (UniProt Q07343); test: qHTS Assay for Inhibitors of PDE-IV (AID 607; active means well fitted activation curve with a large enough effect in the main read-out, with a control signal flat, not every such curve was filed as active; further: % of control where 0% means no effect)
In short: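 Cell-based read-out of cAMP via a modified cyclic nucleotide-gated channel and membrane potential dye (535/590 nm) in HEK293 cells expressing PDE4 endogenously. Compounds tested up to 22.9 uM final; 100 uM RO 20-1724 reference.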

[18] = Cell Viability - Jurkat (AID 426;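 active means dose-dependent loss of cell ATP signal giving a full or clear fitted curve, ranked by lower potency value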; further: potency means the concentration at half of the fitted maximal effect); conditions: qHTS
In short: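 Luminescent ATP read-out (CellTiter-Glo, 20 min at room temperature) after 40 hr compound exposure at 37 °C of Jurkat E6-1 cells, 5000/well. Decreased ATP taken as cytotoxicity; AC50 from standard Hill equation.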

[19] = Cell Viability - Renal Proximal Tubule (AID 545; active means well fitted curve in the direction sought with a large enough effect; an effect the other way counts as inactive or inconclusive; further: nearly all actives have a fitted effect of over 40% in size; further: potency means the concentration at half of the fitted maximal effect;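 on activity change, negative = cytotoxicity: 0% = DMSO only and -100% = 100 µM tamoxifen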)
In short: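 In this qHTS format, normal rat kidney-derived proximal tubule cells in complete culture medium receive compound titrations, then sit 40 hours at 37 °C before luciferase-based ATP quantitation; potency is reported as AC50 from concentration-response curves.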

[20] = viability change, negative = cytotoxic: at 92.2 µM (top of the series)

Chain of Glucocorticoid receptor (Homo sapiens) (P04150 whole entry, looked up, the tested form may be a part): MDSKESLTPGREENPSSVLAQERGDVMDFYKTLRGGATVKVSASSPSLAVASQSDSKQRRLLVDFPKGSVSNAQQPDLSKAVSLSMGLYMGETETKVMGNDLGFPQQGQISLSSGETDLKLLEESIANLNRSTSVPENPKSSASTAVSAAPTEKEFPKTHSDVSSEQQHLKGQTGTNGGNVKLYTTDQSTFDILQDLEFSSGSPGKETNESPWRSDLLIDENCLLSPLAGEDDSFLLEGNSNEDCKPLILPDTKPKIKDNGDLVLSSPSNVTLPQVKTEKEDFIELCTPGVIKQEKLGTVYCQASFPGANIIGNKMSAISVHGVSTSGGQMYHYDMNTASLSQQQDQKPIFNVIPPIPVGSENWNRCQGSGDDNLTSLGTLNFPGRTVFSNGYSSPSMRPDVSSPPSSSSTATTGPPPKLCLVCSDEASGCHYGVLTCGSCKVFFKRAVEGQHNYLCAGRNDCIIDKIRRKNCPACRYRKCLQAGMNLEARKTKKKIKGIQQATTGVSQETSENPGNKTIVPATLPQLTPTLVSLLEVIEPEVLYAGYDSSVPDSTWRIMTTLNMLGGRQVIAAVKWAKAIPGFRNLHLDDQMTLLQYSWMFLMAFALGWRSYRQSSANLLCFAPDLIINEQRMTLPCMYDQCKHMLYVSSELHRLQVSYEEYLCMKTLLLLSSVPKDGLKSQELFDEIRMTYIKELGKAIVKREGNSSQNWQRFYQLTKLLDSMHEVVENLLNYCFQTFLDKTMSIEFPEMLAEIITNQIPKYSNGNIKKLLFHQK
Chain of Cytochrome P450 1A2 (Homo sapiens) (P05177 whole entry, looked up): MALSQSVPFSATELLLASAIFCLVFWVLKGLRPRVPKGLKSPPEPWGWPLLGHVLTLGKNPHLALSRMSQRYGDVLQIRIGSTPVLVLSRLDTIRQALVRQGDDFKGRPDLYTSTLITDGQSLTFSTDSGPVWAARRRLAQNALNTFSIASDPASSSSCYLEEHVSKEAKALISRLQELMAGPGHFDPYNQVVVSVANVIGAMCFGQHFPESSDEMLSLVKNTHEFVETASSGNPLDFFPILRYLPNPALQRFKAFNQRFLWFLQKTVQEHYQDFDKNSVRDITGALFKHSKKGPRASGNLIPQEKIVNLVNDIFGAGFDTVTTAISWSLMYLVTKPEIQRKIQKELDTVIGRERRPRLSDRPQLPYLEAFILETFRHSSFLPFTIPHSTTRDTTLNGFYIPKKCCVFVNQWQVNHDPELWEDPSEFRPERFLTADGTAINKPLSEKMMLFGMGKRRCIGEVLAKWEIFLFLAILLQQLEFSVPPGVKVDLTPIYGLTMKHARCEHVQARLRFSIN
Chain of 3',5'-cyclic-AMP phosphodiesterase 4B (Homo sapiens) (Q07343 whole entry, looked up): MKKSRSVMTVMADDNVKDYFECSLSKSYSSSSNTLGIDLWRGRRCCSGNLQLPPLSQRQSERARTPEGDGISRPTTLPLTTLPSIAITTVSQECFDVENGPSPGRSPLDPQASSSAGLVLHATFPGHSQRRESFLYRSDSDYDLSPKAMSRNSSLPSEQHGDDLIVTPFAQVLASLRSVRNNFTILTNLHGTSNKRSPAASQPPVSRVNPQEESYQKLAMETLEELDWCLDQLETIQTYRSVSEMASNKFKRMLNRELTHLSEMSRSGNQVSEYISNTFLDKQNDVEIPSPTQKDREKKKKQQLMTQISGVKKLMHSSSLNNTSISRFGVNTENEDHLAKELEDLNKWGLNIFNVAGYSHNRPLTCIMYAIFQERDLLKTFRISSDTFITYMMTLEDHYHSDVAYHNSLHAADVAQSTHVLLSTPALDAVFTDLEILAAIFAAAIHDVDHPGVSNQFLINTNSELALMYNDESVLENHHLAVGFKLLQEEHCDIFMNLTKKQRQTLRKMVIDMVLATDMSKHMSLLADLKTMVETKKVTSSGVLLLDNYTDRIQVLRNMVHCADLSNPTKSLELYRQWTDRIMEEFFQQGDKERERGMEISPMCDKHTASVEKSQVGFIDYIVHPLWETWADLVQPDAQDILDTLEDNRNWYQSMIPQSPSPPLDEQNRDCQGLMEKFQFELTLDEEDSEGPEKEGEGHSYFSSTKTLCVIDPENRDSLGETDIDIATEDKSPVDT

CC(=O)[C@H]1CC[C@H]2[C@@H]3CCC4=CC(=O)CC[C@]4(C)[C@H]3CC[C@]12C
active: activity change, negative = cytotoxicity [8] -96.5% and -82.2% | activity change, negative = cytotoxicity [9] -129% | Potency [11] 39.8 µM | viability change, negative = cytotoxic [12, 20] -101%
inactive: activity change, negative = inhibition [1] 1.43% | Potency [2] > 92 µM | Potency [3] > 92 µM | Potency [4] > 92 µM | Potency [5] > 92 µM | activity change, negative = inhibition [6] -29.5% | activity, negative = inhibition [7] 2.68% | Potency [10] | viability change, negative = cytotoxic ([12]; at 92.2 µM (top of the series)) -22.5% | Potency [13]

NC(=O)c1cccc(N)c1
active: Potency [14] 15.8 µM
inactive: activity change, negative = inhibition [1] 11.6% [at 38 µM] | activity change, negative = inhibition [6] 1.89% [at 38 µM] | activity, negative = inhibition [7] 1.75% [at 38 µM] | Potency [15] > 46 µM | Potency [16] > 46 µM | outcome [17]

Cc1nnc(NS(=O)(=O)c2ccc(N)cc2)s1
inactive: activity change, negative = inhibition [1] 7.08% and 5.89% | Potency [14] | Potency [2] > 92 µM | Potency [18] > 92 µM | Potency [3] > 92 µM | Potency [4] > 92 µM | Potency [5] > 92 µM | activity change, negative = inhibition [6] 16.1% and -9.52% | activity, negative = inhibition [7] 0.539% and 1.42% | Potency [8] | activity change, negative = cytotoxicity [9] -22.7% | Potency [10] | Potency [11] | Potency [12, 20] | Potency [19] | Potency [13] | outcome [17]

Cc1cccc(Nc2ccncc2S(=O)(=O)NC(=O)NC(C)C)c1
inactive: activity change, negative = inhibition [1] -9.3% | Potency [14] | activity change, negative = inhibition [6] -2.46% | activity, negative = inhibition [7] -16.6% | Potency [15] > 20.6 µM | Potency [16] > 20.6 µM

Cc1cccc(N(C)C(=S)Oc2ccc3ccccc3c2)c1
inactive: activity change, negative = inhibition [1] -6.52% and 9.03% | activity, negative = inhibition [7] 4.85% and -13.1% | Potency [15] > 20.6 µM | Potency [16] > 20.6 µM
active: Potency [14] 2.51 µM

COC(=O)Nc1nc2ccc(C(=O)c3ccccc3)cc2[nH]1
active: Potency [14] 3.98 µM
inactive: activity change, negative = inhibition [1] 17.1% and -8.17% | activity, negative = inhibition [7] -12.3% and -12% | Potency [15] > 20.6 µM | Potency [16] > 20.6 µM | outcome [17]

OCc1ccc(-c2nn(Cc3ccccc3)c3ccccc23)o1
active: Potency [14] 1.58 µM
inactive: activity change, negative = inhibition [1] -16.4% [at 38 µM] | activity change, negative = inhibition [6] 4.66% [at 38 µM] | activity, negative = inhibition [7] -17.6% [at 38 µM] | Potency [15] > 46 µM | Potency [16] > 46 µM | outcome [17]

COc1cc2ncnc(Nc3cccc(Cl)c3)c2cc1OC
active: activity change, negative = inhibition [1] -106% [at 38 µM]
inactive: activity change, negative = inhibition [6] 3.52% [at 38 µM] | Potency [15] > 46 µM | Potency [16] > 46 µM | outcome [17]

Nc1nc(F)nc2c1ncn2[C@@H]1O[C@H](CO)[C@@H](O)[C@@H]1O
inactive: activity change, negative = inhibition [1] -4.13% | activity, negative = inhibition [7] 7.84% | Potency [15] > 20.6 µM

CCN(CC)CC#CCOC(=O)C(O)(c1ccccc1)C1CCCCC1 (centres undefined)
active: activity change, negative = inhibition [6] -93%
inactive: activity change, negative = inhibition [1] -4.6% | activity, negative = inhibition [7] 0.633% | Potency [15] > 20.6 µM

CC[C@H](NC(C)C)[C@H](O)c1ccc(O)c2[nH]c(=O)ccc12
inactive: Potency [15] > 46 µM | Potency [16] > 46 µM

Cn1c(=O)c2c(ncn2CC(O)CO)n(C)c1=O (centres undefined)
inactive: activity change, negative = inhibition [1] 2.4% | activity change, negative = inhibition [6] 10.5% | activity, negative = inhibition [7] 1.2% | Potency [15] > 20.6 µM

CC(=O)Oc1ccccc1C(=O)Nc1ncc([N+](=O)[O-])s1
active: Potency [18] 30.6 µM | Potency [5] 20.7 µM | Potency [8] 25.1 µM | Potency [9] 31.6 µM | Potency [10] 31.6 µM | Potency [11] 31.6 µM | Potency [12, 20] 25.1 µM | Potency [19] 25.1 µM

NS(=O)(=O)c1cc2c(cc1Cl)NC(C(Cl)Cl)NS2(=O)=O (centres undefined)
inactive: activity change, negative = inhibition [1] 12.3% | activity, negative = inhibition [7] 2.72%

O=C(O)c1cn(C2CC2)c2cc(N3CCNCC3)c(F)cc2c1=O
inactive: activity change, negative = inhibition [1] 3.13% | activity change, negative = inhibition [6] 6.31% | activity, negative = inhibition [7] 11.7%

Clc1ccccc1CN1CCc2sccc2C1
inactive: activity change, negative = inhibition [1] -15.6% and -18.3% | activity, negative = inhibition [7] 1.54% and 0.607%

C1CCC(C(CC2CCCCN2)C2CCCCC2)CC1 (centres undefined)
inactive: activity change, negative = inhibition [1] 22.4% | activity, negative = inhibition [7] 5.25% | Potency [15] > 20.6 µM

CC1=CC(=O)c2ccccc2C1=O
inactive: Potency [15] > 20.6 µM | Potency [16] > 20.6 µM | outcome [17]
active: Potency [14] 0.158 µM | activity change, negative = inhibition [6] -115%

CC(C)(Sc1cc(C(C)(C)C)c(O)c(C(C)(C)C)c1)Sc1cc(C(C)(C)C)c(O)c(C(C)(C)C)c1
inactive: activity change, negative = inhibition [1] 1.37% | activity change, negative = inhibition [6] 10.7% | activity, negative = inhibition [7] 5.26% | Potency [15] > 20.6 µM | Potency [16] > 20.6 µM | outcome [17]
